Where a name gives a salt, the structure may show the parent alone.
Tested on: Saccharomyces cerevisiae BY4741 SeMeCo community
Assay: z-score of subpopulation abundance vs DMSO median, subpopulation auxotrophic for LU; higher = larger share of this subpopulation than in DMSO controls
Conditions: 10 µM; 24 h; SM minimal medium; subpopulation (auxotrophy): LU
Protocol: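 Fluorescent four-plasmid SeMeCo (self-establishing metabolically cooperating S. cerevisiae BY4741 community; plasmids pH-mRuby2, pL-mWasabi, pU-eCFP, pM-TagRFP657) was grown 24 h in minimal SM medium with each Selleck FDA-approved drug at 10 µM in 384-well plates. Cells were fixed and imaged by high-content confocal microscopy. For each auxotrophic subpopulation (and the prototroph), a z-score gives the deviation from the DMSO vehicle-control population median.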

First: Nc1ccc2cc3ccc(N)cc3nc2c1 [Proflavine Hemisulfate]
Second: Cc1cc(NS(=O)(=O)c2ccc(N)cc2)nc(C)n1 [sulfaisodimidine]
The “z-score of subpopulation abundance” value of the first is lower: -9.25 for the first, 0.99 for the second.

Compared with `CC(C)[N+](C)(CCOC(=O)C1c2ccccc2Oc2ccccc21)C(C)C` [Propantheline bromide], `O=C(O)CCc1nc(-c2ccccc2)c(-c2ccccc2)o1` [Oxaprozin] is lower in “z-score of subpopulation abundance” value: -0.92 for the first, -2.1 for the second.

First: CCN[C@@H]1C[C@H](N)[C@@H](O[C@H]2OC(CN)=CC[C@H]2N)[C@H](O)[C@H]1O[C@H]1OC[C@](C)(O)[C@H](NC)[C@H]1O [Netilmicin Sulfate]
Second: CN[C@@H]1[C@@H](O)[C@@H](O[C@@H]2[C@@H](O)[C@H](O[C@H]3O[C@H](CN)[C@@H](O)[C@H](O)[C@H]3O)[C@@H](N)C[C@H]2NC(=O)[C@@H](O)CN)OC[C@]1(C)O [Isepamicin Sulphate]
The “z-score of subpopulation abundance” value of the first is higher: 0.47 for the first, -0.44 for the second.

Going from `CC(C[N+](C)(C)C)OC(N)=O` (stereo not given) [Bethanechol chloride] to `CC[N+](CC)(CC)CC` [Tetraethylammonium bromide], the “z-score of subpopulation abundance” value rises from 0.8 to 1.18.

First: CCCCCC(=O)O[C@]1(C(C)=O)CC[C@H]2[C@@H]3CCC4=CC(=O)CC[C@]4(C)[C@H]3CC[C@@]21C [Hydroxyprogesterone caproate]
Second: C#C[C@]1(O)CC[C@H]2[C@@H]3CCC4=CCCC[C@@H]4[C@H]3CC[C@@]21C [Lynestrenol]
The “z-score of subpopulation abundance” value of the first is higher: 0.72 for the first, -0.82 for the second.

Going from `CSc1nc2cc(Cl)c(Oc3cccc(Cl)c3Cl)cc2[nH]1` [Triclabendazole] to `COc1ccc(-c2nc3cc(C4=NNC(=O)CC4C)ccc3[nH]2)cc1` (stereo not given) [Pimobendan], the “z-score of subpopulation abundance” value falls from 0.92 to 0.46.

First: CC(C)c1nc(N(C)S(C)(=O)=O)nc(-c2ccc(F)cc2)c1/C=C/[C@@H](O)C[C@@H](O)CC(=O)O [Rosuvastatin]
Second: CCCCNC(=O)NS(=O)(=O)c1ccc(C)cc1 [Tolbutamide]
The “z-score of subpopulation abundance” value of the first is higher: 1.31 for the first, -1.03 for the second.

First: Cc1nccn1CC1CCc2c(c3ccccc3n2C)C1=O (stereo not given) [Ondansetron Hydrochloride Dihydrate]
Second: Cc1[nH]cnc1CN1CCc2c(c3ccccc3n2C)C1=O [Alosetron Hydrochloride]
The “z-score of subpopulation abundance” value of the first is lower: -0.34 for the first, 1.07 for the second.

First: CO/N=C(\C(=O)N[C@@H]1C(=O)N2C(C(=O)O)=CCS[C@H]12)c1csc(N)n1 [Ceftizoxime]
Second: CO[C@@]1(NC(=O)Cc2cccs2)C(=O)N2C(C(=O)O)=C(COC(N)=O)CS[C@@H]21 [Cefoxitin sodium]
The “z-score of subpopulation abundance” value of the first is higher: -0.12 for the first, -0.8 for the second.

Compared with `COc1ccc2c3c1O[C@H]1C[C@@H](O)C=C[C@@]31CCN(C)C2` [Galanthamine], `CCOc1cc(N)c(Cl)cc1C(=O)NCC1CN(Cc2ccc(F)cc2)CCO1` (stereo not given) [Mosapride] is higher in “z-score of subpopulation abundance” value: 0.29 for the first, 0.77 for the second.

Compared with `CN(C)CCCN1c2ccccc2Sc2ccc(Cl)cc21` [Chlorpromazine HCl], `CN1CCN(CCCN2c3ccccc3Sc3ccc(Cl)cc32)CC1` [Prochlorperazine dimaleate salt] is higher in “z-score of subpopulation abundance” value: -0.32 for the first, -0.07 for the second.

Going from `CO[C@@H]1[C@@H](OC(N)=O)[C@@H](O)[C@H](Oc2ccc3c(O)c(NC(=O)c4ccc(O)c(CC=C(C)C)c4)c(=O)oc3c2C)OC1(C)C` [Novobiocin Sodium] to `CCCCc1oc2ccc(NS(C)(=O)=O)cc2c1C(=O)c1ccc(OCCCN(CCCC)CCCC)cc1` [Dronedarone HCl], the “z-score of subpopulation abundance” value falls from 0.73 to 0.61.

Compared with `CCN(CC)CCNC(=O)c1cc(Cl)c(N)cc1OC` [Metoclopramide], `COCCCN1CCC(NC(=O)c2cc(Cl)c(N)c3c2OCC3)CC1` [Prucalopride Succinate] is lower in “z-score of subpopulation abundance” value: 0.6 for the first, 0.16 for the second.

Compared with `Nc1nc(O)c2ncn(CCC(CO)CO)c2n1` [Penciclovir], `Cn1c(=O)c2c(ncn2CC(O)CO)n(C)c1=O` (stereo not given) [Dyphylline] is lower in “z-score of subpopulation abundance” value: 0.58 for the first, -0.11 for the second.

Going from `CC(C)[C@H]1CC[C@H](C(=O)N[C@H](Cc2ccccc2)C(=O)O)CC1` [Nateglinide] to `CN1[C@@H]2CC[C@H]1C[C@@H](OC(c1ccccc1)c1ccccc1)C2` [Benztropine mesylate], the “z-score of subpopulation abundance” value falls from 0 to -0.21.

Compared with `CCCN(CCC)CCc1cccc2c1CC(=O)N2` [Ropinirole HCl], `CC(C(=O)O)c1ccc2c(c1)Cc1cccnc1O2` (stereo not given) [Pranoprofen] is lower in “z-score of subpopulation abundance” value: 1.24 for the first, -0.35 for the second.

First: NCCNc1ccc(NCCN)c2c1C(=O)c1ccncc1C2=O [Pixantrone Maleate]
Second: COc1ccc2[nH]c([S@@+]([O-])Cc3ncc(C)c(OC)c3C)nc2c1 [NEXIUM (esomeprazole magnesium)]
The “z-score of subpopulation abundance” value of the first is higher: 2.14 for the first, 0.11 for the second.

Going from `C=C[C@]1(C)C[C@@H](OC(=O)CSC(C)(C)CNC(=O)[C@H](N)C(C)C)[C@]2(C)[C@H](C)CC[C@]3(CCC(=O)[C@H]32)[C@@H](C)[C@@H]1O` [Valnemulin HCl] to `C[C@]12CC[C@@H]3c4ccc(O)cc4C[C@@H](CCCCCCCCC[S+]([O-])CCCC(F)(F)C(F)(F)F)[C@H]3[C@@H]1CC[C@@H]2O` (stereo not given in full) [Fulvestrant], the “z-score of subpopulation abundance” value falls from 0.87 to 0.81.

First: CC(=O)NO [Acetohydroxamic acid]
Second: Cc1ncc([N+](=O)[O-])n1C [Dimetridazole]
The “z-score of subpopulation abundance” value of the first is higher: -0.13 for the first, -0.31 for the second.

Going from `CN[C@@H]1[C@H](O[C@H]2[C@H](O[C@H]3[C@H](O)[C@@H](O)[C@H](NC(=N)N)[C@@H](O)[C@@H]3NC(=N)N)O[C@@H](C)[C@]2(O)CO)O[C@@H](CO)[C@H](O)[C@H]1O` [Dihydrostreptomycin sulfate] to `Cc1c(-c2ccc(O)cc2)n(Cc2ccc(OCCN3CCCCCC3)cc2)c2ccc(O)cc12` [Bazedoxifene HCl], the “z-score of subpopulation abundance” value rises from -0.74 to 0.03.
